Inconclusive results are not listed. Active and inactive are the calls of the source. How the source made its calls, unless noted: active means hit-call score of the fitted dose curve at least 0.9, where 1 is the maximum; inactive means score below 0.9.
Key:
[1] = biological target: Myc proto-oncogene protein (Homo sapiens) (UniProt P01106); assay: ATG_Myc_CIS: Attagene CIS-FACTORIAL HepG2 Assay for human Myelocytomatosis (Myc) Proto-Oncogene Transcription Factor (AID 2282990); details: HepG2, Attagene cis-reporter transcription factor activity; actives raise or lower the signal
Procedure, shortened: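 Read-out: fluorescent reporter mRNA fragments resolved by capillary electrophoresis after RT-PCR. Human HepG2 liver cells carried transfected cis-element reporter units and were dosed for 24 h. Gain or loss of signal fitted relative to DMSO baseline.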

[2] = ATG_NF_kB_CIS: Attagene CIS-FACTORIAL HepG2 Assay for human Nuclear Factor Kappa B (NF-kB) (AID 2282991); details: HepG2 Attagene cis-factorial NF-kB reporter mRNA; actives raise or lower the signal
Procedure, shortened: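 DMSO served as negative control and baseline for bidirectional curve fitting. Transiently transfected HepG2 cells were dosed for 24 h, then reporter transcripts were measured by RT-PCR with capillary electrophoresis detection.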

[3] = ATG_NRF2_ARE_CIS: Attagene CIS-FACTORIAL HepG2 Assay for human Nuclear Factor Erythroid 2 Related Factor 2 (NFR2) response to Antioxidant Response Elements (ARE) (AID 2282992); details: HepG2 Attagene ARE/NRF2 reporter, transcription factor activity; actives raise or lower the signal;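 on AC50: reporter mRNA level measured by RT-PCR and capillary electrophoresis fluorescence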
Procedure, shortened: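 Endogenous transcription factor activity in human liver HepG2 cells is tracked via a cis-element-driven reporter within a multiplexed set. mRNA induction is read by RT-PCR and capillary electrophoresis after 24 h, with DMSO as baseline.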

[4] = ATG_Oct_MLP_CIS: Attagene CIS-FACTORIAL HepG2 Assay for human Octamer-Binding Transcription Factor (Oct) (AID 2282993); details: HepG2 Attagene cis-factorial Oct reporter, mRNA; actives raise or lower the signal
Procedure, shortened: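 Read-out: reporter mRNA via RT-PCR plus capillary electrophoresis of 6-FAM-labelled fragments. Transiently transfected HepG2, 24 h exposure, endogenous TF activity on cis elements. Gain or loss of signal fitted relative to DMSO.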

[5] = biological target: Cellular tumor antigen p53 (Homo sapiens) (UniProt P04637); assay: ATG_p53_CIS: Attagene CIS-FACTORIAL HepG2 Assay for human p53 Transcription Factor (AID 2282994); details: HepG2 p53 cis-element reporter, Attagene mRNA; actives raise or lower the signal
Procedure, shortened: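 Steps: transfect HepG2 with multiplexed cis reporter constructs; dose chemicals 24 h; extract RNA, reverse-transcribe, PCR-amplify reporter sequences; FAM-label, HpaI-digest, resolve fragments by CE. Activity fitted both directions relative to DMSO.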

[6] = biological target: human Peroxisome Proliferator-activated Receptor delta (PPARd), PPARD (gene 5467) (UniProt Q03181); assay: ATG_PPARd_TRANS: Attagene TRANS-FACTORIAL HepG2 Assay for human Peroxisome Proliferator-activated Receptor delta (PPARd) (AID 2283002; active means hit-call score of the fitted dose curve at least 0.9, where 1 is the maximum)
Procedure, shortened: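 Read-out: reporter mRNA induction, quantified by fluorescent RT-PCR products resolved by capillary electrophoresis. Human HepG2 liver cells carried transiently transfected Gal4-UAS reporter constructs with chimeric NR-Gal4 fusions. Cells were dosed for 24 h; DMSO served as baseline.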

[7] = biological target: Peroxisome proliferator-activated receptor gamma (Homo sapiens) (UniProt P37231); assay: ATG_PPARg_TRANS: Attagene TRANS-FACTORIAL HepG2 Assay for human Peroxisome Proliferator-activated Receptor-gamma (PPARg) (AID 2283007; active means hit-call score of the fitted dose curve at least 0.9, where 1 is the maximum)
Procedure, shortened: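 Chimeric NR-Gal4 transactivation is measured in transiently transfected HepG2 cells by reporter mRNA induction at 24 h. Detection uses RT-PCR with fluorescent labelling and capillary electrophoresis; DMSO defines baseline.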

[8] = biological target: Nuclear receptor subfamily 1 group I member 2 (Homo sapiens) (UniProt O75469); assay: ATG_PXR_TRANS: Attagene TRANS-FACTORIAL HepG2 Assay for human Pregnane X Receptor (PXR) (AID 2283008; active means hit-call score of the fitted dose curve at least 0.9, where 1 is the maximum)
Procedure, shortened: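 HepG2 transfected (FuGene 6) with GAL4-UAS reporter units + PXR-Gal4 chimera; dosed 24 h. Total RNA → oligo(dT) RT → PCR → 6-FAM primer extension → HpaI cut → CE. Gain-of-signal vs DMSO.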

[9] = biological target: human Peroxisome Proliferator-activated Receptor alpha (PPARa), PPARA (gene 5465) (UniProt Q07869); assay: ATG_PPARa_TRANS: Attagene TRANS-FACTORIAL HepG2 Assay for human Peroxisome Proliferator-activated Receptor alpha (PPARa) (AID 2283001; active means hit-call score of the fitted dose curve at least 0.9, where 1 is the maximum;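 on AC50: potency for gain of reporter signal over DMSO so agonist or activator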)
Procedure, shortened: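 HepG2, transient MRTU transfection, 24 h treatment. RT-PCR → FAM labelling → capillary electrophoresis. Fit vs DMSO, positive direction.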

[10] = biological target: Retinoic acid receptor alpha (Homo sapiens) (UniProt P10276); assay: ATG_RARa_TRANS: Attagene TRANS-FACTORIAL HepG2 Assay for human Retinoic Acid Receptor alpha (RARa) (AID 2283005; active means hit-call score of the fitted dose curve at least 0.9, where 1 is the maximum)
Procedure, shortened: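 HepG2 transiently transfected with multiplex GAL4-UAS reporter units including a human RARa–GAL4 chimera; 24 h compound exposure. Reporter mRNA quantified by RT-PCR, 6-FAM labeling and capillary electrophoresis; gain of signal versus DMSO.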

[11] = biological target: human RAR-related Orphan Receptor beta (RORb), RORB (gene 6096) (UniProt Q92753); assay: ATG_RORb_TRANS: Attagene TRANS-FACTORIAL HepG2 Assay for human RAR-related Orphan Receptor beta (RORb) (AID 2283010; active means hit-call score of the fitted dose curve at least 0.9, where 1 is the maximum)
Procedure, shortened: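 Transfect HepG2 with multiple GAL4-UAS reporter transcription units; dose chemicals for 24 h; isolate RNA, reverse-transcribe and PCR-amplify reporter sequences; label, digest and resolve fragments by capillary electrophoresis; fit increases relative to DMSO.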

[12] = biological target: human Retinoic Acid Receptor beta (RARb), RARB (gene 5915) (UniProt P10826); assay: ATG_RARb_TRANS: Attagene TRANS-FACTORIAL HepG2 Assay for human Retinoic Acid Receptor beta (AID 2283004; active means hit-call score of the fitted dose curve at least 0.9, where 1 is the maximum)
Procedure, shortened: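 HepG2 cells transiently transfected with multiplexed GAL4-UAS reporter units expressing chimeric NR–Gal4 fusions; 24 h compound exposure. Reporter mRNA quantified by RT-PCR, 6-FAM labelling, HpaI digestion and capillary electrophoresis; gain-of-signal fitted against DMSO baseline.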

[13] = biological target: human Retinoic Acid Receptor gamma (RARg), RARG (gene 5916) (UniProt P13631); assay: ATG_RARg_TRANS: Attagene TRANS-FACTORIAL HepG2 Assay for human Retinoic Acid Receptor gamma (RARg) (AID 2283009; active means hit-call score of the fitted dose curve at least 0.9, where 1 is the maximum)
Procedure, shortened: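 TRANS format measured activity of exogenous NR-GAL4 fusion (RARg) in transfected HepG2 liver cells after 24 h dosing. Induced reporter RNA was detected by RT-PCR/capillary electrophoresis fluorescence, analysed in the positive direction against DMSO.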

Sequence of Peroxisome proliferator-activated receptor gamma (Homo sapiens) (P37231 whole entry, looked up, the tested form may be a part): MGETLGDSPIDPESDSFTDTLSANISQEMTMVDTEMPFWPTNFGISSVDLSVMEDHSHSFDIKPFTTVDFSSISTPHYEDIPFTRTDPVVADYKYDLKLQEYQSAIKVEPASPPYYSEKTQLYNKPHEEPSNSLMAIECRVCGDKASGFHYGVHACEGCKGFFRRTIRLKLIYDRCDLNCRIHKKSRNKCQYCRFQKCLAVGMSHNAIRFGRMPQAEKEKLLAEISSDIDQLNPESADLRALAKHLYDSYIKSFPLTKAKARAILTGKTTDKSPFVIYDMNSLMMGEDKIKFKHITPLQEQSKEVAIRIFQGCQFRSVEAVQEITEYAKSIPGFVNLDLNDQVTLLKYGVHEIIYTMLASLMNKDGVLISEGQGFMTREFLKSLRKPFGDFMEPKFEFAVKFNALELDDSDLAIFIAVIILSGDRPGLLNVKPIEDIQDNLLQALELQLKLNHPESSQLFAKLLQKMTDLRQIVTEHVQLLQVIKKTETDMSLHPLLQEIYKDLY
Sequence of human Peroxisome Proliferator-activated Receptor delta (PPARd), PPARD (gene 5467) (Q03181 whole entry, looked up, the tested form may be a part): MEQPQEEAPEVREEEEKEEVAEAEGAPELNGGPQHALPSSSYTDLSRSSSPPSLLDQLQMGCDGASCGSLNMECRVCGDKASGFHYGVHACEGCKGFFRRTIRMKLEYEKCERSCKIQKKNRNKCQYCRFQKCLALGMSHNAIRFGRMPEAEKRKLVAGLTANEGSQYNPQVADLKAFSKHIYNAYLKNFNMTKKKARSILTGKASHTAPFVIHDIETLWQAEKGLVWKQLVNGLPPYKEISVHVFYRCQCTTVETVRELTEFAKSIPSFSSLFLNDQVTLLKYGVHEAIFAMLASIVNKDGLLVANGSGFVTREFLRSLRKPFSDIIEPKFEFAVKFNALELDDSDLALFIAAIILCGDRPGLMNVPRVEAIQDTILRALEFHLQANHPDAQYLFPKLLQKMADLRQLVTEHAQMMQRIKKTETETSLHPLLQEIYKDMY
Sequence of Myc proto-oncogene protein (Homo sapiens) (P01106 whole entry, looked up, the tested form may be a part): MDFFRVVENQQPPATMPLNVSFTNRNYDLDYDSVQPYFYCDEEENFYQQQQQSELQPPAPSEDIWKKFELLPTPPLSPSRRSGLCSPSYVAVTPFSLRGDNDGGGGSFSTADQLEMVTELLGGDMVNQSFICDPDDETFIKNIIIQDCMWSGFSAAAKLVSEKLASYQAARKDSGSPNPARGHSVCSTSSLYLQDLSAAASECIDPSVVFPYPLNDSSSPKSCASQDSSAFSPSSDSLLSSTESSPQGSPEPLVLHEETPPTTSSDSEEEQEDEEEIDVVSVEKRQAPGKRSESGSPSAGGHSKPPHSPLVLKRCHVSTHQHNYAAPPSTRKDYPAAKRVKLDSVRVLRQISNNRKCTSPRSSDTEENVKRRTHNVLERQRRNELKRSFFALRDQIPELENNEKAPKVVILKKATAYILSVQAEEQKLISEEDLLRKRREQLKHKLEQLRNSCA
Sequence of human Peroxisome Proliferator-activated Receptor alpha (PPARa), PPARA (gene 5465) (Q07869 whole entry, looked up): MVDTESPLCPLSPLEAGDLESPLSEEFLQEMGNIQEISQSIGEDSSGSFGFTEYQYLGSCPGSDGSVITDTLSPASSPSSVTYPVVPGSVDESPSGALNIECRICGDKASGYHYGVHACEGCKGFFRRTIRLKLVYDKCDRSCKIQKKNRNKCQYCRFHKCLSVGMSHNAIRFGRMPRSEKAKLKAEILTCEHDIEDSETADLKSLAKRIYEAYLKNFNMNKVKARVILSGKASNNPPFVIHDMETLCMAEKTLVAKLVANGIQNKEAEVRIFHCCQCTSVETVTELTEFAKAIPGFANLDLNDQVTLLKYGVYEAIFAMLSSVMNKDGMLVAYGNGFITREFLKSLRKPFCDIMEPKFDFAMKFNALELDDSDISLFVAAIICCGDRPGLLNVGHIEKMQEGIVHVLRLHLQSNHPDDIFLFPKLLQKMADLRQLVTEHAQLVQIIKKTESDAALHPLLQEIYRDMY
Sequence of Cellular tumor antigen p53 (Homo sapiens) (P04637 whole entry, looked up, the tested form may be a part): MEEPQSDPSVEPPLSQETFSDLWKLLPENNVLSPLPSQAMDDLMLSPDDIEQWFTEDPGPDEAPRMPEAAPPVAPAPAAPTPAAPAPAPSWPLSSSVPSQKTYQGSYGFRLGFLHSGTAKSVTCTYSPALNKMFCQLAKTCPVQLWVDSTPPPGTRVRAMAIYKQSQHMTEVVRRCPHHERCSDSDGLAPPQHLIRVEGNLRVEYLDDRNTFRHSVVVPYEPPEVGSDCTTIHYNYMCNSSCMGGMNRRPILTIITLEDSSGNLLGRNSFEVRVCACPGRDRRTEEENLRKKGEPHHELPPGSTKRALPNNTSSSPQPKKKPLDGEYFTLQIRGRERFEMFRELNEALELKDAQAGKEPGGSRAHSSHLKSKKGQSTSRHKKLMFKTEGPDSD
Sequence of Retinoic acid receptor alpha (Homo sapiens) (P10276 whole entry, looked up, the tested form may be a part): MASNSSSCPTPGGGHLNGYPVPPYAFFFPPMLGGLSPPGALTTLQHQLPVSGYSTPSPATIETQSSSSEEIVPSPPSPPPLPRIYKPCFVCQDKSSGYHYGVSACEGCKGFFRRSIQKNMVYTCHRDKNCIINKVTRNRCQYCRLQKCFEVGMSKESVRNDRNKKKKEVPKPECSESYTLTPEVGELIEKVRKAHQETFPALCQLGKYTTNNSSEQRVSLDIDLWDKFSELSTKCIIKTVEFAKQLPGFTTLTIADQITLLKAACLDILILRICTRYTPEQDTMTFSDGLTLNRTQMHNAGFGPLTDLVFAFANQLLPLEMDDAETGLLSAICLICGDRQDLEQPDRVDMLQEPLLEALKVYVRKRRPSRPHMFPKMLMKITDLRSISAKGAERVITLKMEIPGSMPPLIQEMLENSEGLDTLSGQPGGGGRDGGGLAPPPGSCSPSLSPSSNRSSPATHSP
Sequence of human Retinoic Acid Receptor gamma (RARg), RARG (gene 5916) (P13631 whole entry, looked up, the tested form may be a part): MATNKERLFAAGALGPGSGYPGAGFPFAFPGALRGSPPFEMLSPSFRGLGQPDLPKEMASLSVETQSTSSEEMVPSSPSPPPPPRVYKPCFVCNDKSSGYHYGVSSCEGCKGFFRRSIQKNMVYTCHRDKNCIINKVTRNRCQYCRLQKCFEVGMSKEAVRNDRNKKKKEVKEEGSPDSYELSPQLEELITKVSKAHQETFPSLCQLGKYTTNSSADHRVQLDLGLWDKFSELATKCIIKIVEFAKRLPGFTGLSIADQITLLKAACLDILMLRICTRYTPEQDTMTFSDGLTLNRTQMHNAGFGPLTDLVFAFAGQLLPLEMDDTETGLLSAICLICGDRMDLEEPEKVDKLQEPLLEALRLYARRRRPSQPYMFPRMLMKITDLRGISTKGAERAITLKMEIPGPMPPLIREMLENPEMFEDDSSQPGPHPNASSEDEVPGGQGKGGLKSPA
Sequence of human Retinoic Acid Receptor beta (RARb), RARB (gene 5915) (P10826 whole entry, looked up, the tested form may be a part): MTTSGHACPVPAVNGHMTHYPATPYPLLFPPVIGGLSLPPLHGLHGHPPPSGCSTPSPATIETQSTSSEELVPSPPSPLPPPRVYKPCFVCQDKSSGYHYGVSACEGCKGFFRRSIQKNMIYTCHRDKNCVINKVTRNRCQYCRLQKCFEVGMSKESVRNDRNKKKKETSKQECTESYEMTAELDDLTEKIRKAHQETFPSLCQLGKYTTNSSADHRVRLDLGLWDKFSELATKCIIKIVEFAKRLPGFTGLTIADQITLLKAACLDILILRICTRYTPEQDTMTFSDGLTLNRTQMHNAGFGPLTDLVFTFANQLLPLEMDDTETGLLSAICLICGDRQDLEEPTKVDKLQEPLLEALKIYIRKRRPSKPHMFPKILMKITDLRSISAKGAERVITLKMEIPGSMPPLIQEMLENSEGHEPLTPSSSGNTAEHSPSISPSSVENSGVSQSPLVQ
Sequence of Nuclear receptor subfamily 1 group I member 2 (Homo sapiens) (O75469 whole entry, looked up, the tested form may be a part): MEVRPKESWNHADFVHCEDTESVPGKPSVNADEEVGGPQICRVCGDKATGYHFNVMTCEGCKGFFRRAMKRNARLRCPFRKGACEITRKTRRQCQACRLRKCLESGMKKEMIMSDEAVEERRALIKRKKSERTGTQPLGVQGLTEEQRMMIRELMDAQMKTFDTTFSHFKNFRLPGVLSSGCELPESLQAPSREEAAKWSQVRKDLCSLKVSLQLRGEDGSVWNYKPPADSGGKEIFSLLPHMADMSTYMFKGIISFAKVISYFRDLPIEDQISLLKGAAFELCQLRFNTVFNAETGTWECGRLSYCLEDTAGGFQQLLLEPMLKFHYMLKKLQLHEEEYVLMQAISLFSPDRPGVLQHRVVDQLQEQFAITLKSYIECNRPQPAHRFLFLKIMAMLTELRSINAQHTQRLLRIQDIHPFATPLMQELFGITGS
Sequence of human RAR-related Orphan Receptor beta (RORb), RORB (gene 6096) (Q92753 whole entry, looked up, the tested form may be a part): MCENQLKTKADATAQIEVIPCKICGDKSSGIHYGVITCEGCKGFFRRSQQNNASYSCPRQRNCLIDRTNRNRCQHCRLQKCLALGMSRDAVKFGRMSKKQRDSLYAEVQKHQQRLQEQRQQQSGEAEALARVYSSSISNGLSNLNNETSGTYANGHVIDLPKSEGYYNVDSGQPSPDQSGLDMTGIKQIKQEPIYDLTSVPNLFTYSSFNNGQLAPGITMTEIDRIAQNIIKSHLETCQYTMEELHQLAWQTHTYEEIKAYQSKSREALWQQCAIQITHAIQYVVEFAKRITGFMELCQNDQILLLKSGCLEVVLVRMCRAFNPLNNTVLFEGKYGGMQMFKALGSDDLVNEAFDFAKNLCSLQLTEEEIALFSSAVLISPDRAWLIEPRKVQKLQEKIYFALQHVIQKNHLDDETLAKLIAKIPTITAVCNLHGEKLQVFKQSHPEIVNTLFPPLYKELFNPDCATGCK

For `CC(C)Nc1nc(N)nc(Cl)n1`, the outcome [1] was “inactive”, the outcome [2] was “inactive” and the outcome [3] was “inactive”. For the same molecule, the outcome [4] was “inactive”, the outcome [5] was “inactive” and the outcome [6] was “inactive”. For the same molecule, the outcome [7] was “inactive” and the outcome [8] was “inactive”.
In the case of `CS(=O)(=O)c1ccc(Cl)cc1`, the outcome [1] is reported as “inactive”, the outcome [3] is reported as “inactive” and the outcome [4] is reported as “inactive”. For the same molecule, the outcome [6] was “inactive” and the outcome [8] was “inactive”.
With `CCC(C)S` (stereo not given) the outcome [2] was “inactive”, the outcome [3] was “inactive” and the outcome [4] was “inactive”. For the same molecule, the outcome [5] was “inactive”, the outcome [9] was “inactive” and the outcome [8] was “inactive”.
With `FC(F)(F)COCC(F)(F)F` the outcome [1] was “inactive”, the outcome [2] was “inactive” and the outcome [3] was “inactive”. The outcome [4] was “inactive”, the outcome [5] was “inactive” and the outcome [9] was “inactive”. For the same molecule, the outcome [10] was “inactive”, the outcome [7] was “inactive” and the outcome [8] was “inactive”. For the same molecule, the outcome [11] was “inactive”.
For `C=CC(C)C#N` (stereo not given), the outcome [1] was “inactive”, the outcome [2] was “inactive” and the outcome [3] was “inactive”. The outcome [5] was “inactive”, the outcome [6] was “inactive” and the outcome [12] was “inactive”. For the same molecule, the outcome [10] was “inactive”, the outcome [7] was “inactive” and the outcome [8] was “inactive”. For the same molecule, the outcome [13] was “inactive”.
For `CCOC(=O)c1ccc(N)cc1`, the outcome [1] was “inactive”, the outcome [2] was “inactive” and the outcome [3] was “inactive”. For the same molecule, the outcome [4] was “inactive”, the outcome [5] was “inactive” and the outcome [9] was “inactive”. The outcome [7] was “inactive” and the outcome [8] was “inactive”.
In the case of `CCCCCCCCCC(=O)OC`, the outcome [1] is reported as “inactive”, the outcome [2] is reported as “inactive” and the outcome [3] is reported as “inactive”. The outcome [4] was “inactive”, the outcome [9] was “inactive” and the AC50 [7] was 57.1 µM (active). The outcome [8] was “inactive”.
With `COc1ccc(N)c([N+](=O)[O-])c1` the outcome [1] was “inactive”, the outcome [2] was “inactive” and the outcome [3] was “inactive”. For the same molecule, the outcome [4] was “inactive”, the outcome [5] was “inactive” and the outcome [6] was “inactive”. The outcome [7] was “inactive”, the outcome [8] was “inactive” and the outcome [11] was “inactive”.
For `C=C1C[C@]23C[C@@]1(O)CC[C@H]2[C@@]12C=C[C@H](O)[C@@](C)(C(=O)O1)[C@H]2[C@@H]3C(=O)O`, the outcome [1] was “inactive”, the outcome [3] was “inactive” and the outcome [4] was “inactive”. For the same molecule, the outcome [6] was “inactive” and the outcome [7] was “inactive”.
With `CC1C2CC(CC2C2CCCC(O)C2)C1(C)C` (stereo not given) the outcome [1] was “inactive”, the outcome [2] was “inactive” and the outcome [3] was “inactive”. The outcome [4] was “inactive”, the outcome [5] was “inactive” and the outcome [6] was “inactive”. The outcome [7] was “inactive”, the AC50 [8] was 14.3 µM (active) and the outcome [13] was “inactive”.
With `CCCCCCOCCOCCO` the outcome [1] was “inactive”, the outcome [3] was “inactive” and the outcome [4] was “inactive”. The outcome [6] was “inactive”, the outcome [7] was “inactive” and the outcome [8] was “inactive”. For the same molecule, the outcome [13] was “inactive”.
In the case of `CN(C)CCOc1ccc(/C(=C(/CCCl)c2ccccc2)c2ccccc2)cc1`, the outcome [1] is reported as “inactive”, the outcome [2] is reported as “inactive” and the AC50 [3] is reported as 2.47 µM (active). The outcome [4] was “inactive”, the outcome [5] was “inactive” and the outcome [8] was “inactive”. The outcome [13] was “inactive”.
In the case of `CC1(C)C(=O)N(Cl)C(=O)N1Br`, the outcome [1] is reported as “inactive”, the outcome [2] is reported as “inactive” and the outcome [3] is reported as “inactive”. For the same molecule, the outcome [4] was “inactive”, the outcome [9] was “inactive” and the outcome [12] was “inactive”. The outcome [10] was “inactive” and the outcome [7] was “inactive”.
With `C1CCOC1` the outcome [1] was “inactive”, the outcome [2] was “inactive” and the outcome [3] was “inactive”. The outcome [4] was “inactive”, the outcome [5] was “inactive” and the outcome [10] was “inactive”. The outcome [7] was “inactive”, the outcome [8] was “inactive” and the outcome [13] was “inactive”.
In the case of `Cc1cc(C)nc(NS(=O)(=O)c2ccc(N)cc2)n1`, the outcome [3] is reported as “inactive”, the outcome [4] is reported as “inactive” and the outcome [5] is reported as “inactive”. For the same molecule, the outcome [9] was “inactive”, the outcome [6] was “inactive” and the outcome [7] was “inactive”. For the same molecule, the outcome [8] was “inactive” and the outcome [11] was “inactive”.
In the case of `CCCC(C)=O`, the outcome [1] is reported as “inactive”, the outcome [2] is reported as “inactive” and the outcome [3] is reported as “inactive”. The outcome [4] was “inactive”, the outcome [5] was “inactive” and the outcome [10] was “inactive”. For the same molecule, the outcome [13] was “inactive”.
With `C=C(C)CNCC` the outcome [1] was “inactive”, the outcome [2] was “inactive” and the outcome [3] was “inactive”. For the same molecule, the outcome [4] was “inactive”, the outcome [5] was “inactive” and the outcome [9] was “inactive”. For the same molecule, the outcome [6] was “inactive”, the AC50 [8] was 54.6 µM (active) and the outcome [13] was “inactive”.
For `Cc1ncc[nH]1`, the outcome [1] was “inactive”, the outcome [2] was “inactive” and the outcome [3] was “inactive”. For the same molecule, the outcome [4] was “inactive”, the outcome [5] was “inactive” and the outcome [9] was “inactive”. For the same molecule, the outcome [7] was “inactive” and the outcome [8] was “inactive”.
In the case of `CCCCCCC(O)CCCCCCCCCCC(=O)O` (stereo not given), the outcome [1] is reported as “inactive”, the AC50 [3] is reported as 27.3 µM (active) and the outcome [4] is reported as “inactive”. For the same molecule, the AC50 [9] was 5.01 µM (active), the AC50 [6] was 12.1 µM (active) and the outcome [12] was “inactive”. For the same molecule, the outcome [10] was “inactive”, the AC50 [7] was 14.2 µM (active) and the outcome [8] was “inactive”. The outcome [13] was “inactive”.
